# Reference: PubChem BioAssay (NCI)
# Compounds without any hit were thinned out: in the full panel of roughly 83,000, 20% have a hit.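 For each line, cells grew in 96-well plates with the test compound present at a single concentration for 48 hours.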 Values without a mark were called inactive. The source made the active and inactive calls. How the source made its calls: active means growth percent below 10; inactive means the rest.
# System: RXF 393 renal
# Experiment: NCI-60 one-dose screen, 48 h (100 = growth as untreated, 0 = no growth, -100 = all killed)
# Details: 10 µM unless noted
row,Compound,growth [%]
1,COc1ccc2c(c1)Nc1ccccc1S2,115
2,O=[N+]([O-])c1c(Cl)ncnc1Cl,108
3,CCN(C(=O)Nc1ccccc1Cl)c1ccccc1,115
4,CC(C)c1ccccc1NC(=O)N1CCC(C(C)C)CC1,101
5,C=C1SC(=Nc2c(C)cccc2C)N(c2nc(Cl)nc(Cl)n2)C12CCCCC2,106
6,CCCCCCCCCCCCCCCCOc1ccccc1NC(=O)CC(C)=O,107
7,Cc1ccnc(Nc2nc3ccccc3[nH]2)n1,116
8,CCN(CC)CCCC(C)NC(=S)N/N=C(\C)c1ccccn1 (stereo not drawn),49.4
9,CC(C)(C)NCCC(O)c1cc(C(F)(F)F)nc2c(C(F)(F)F)cccc12 (stereo not drawn),73.3

# System: SF-268 CNS
# Experiment: as above
# Details: 10 µM unless noted
row,Compound,growth
1,NC(CCl)=NCC12CC3CC(CC(C3)C1)C2,-3.73% (active)
2,CN1CCCN(C(c2ccccc2)c2ccc(Br)cc2)CC1 (stereo not drawn),61.6%
3,CCNc1ncnc2[nH]ncc12,112%
4,CC(C)(CC(=O)O)CC(=O)O,102%
5,CCc1ccccc1C(=O)N(CC)CC,97.5%
6,COc1cc2c(c(OC)c1OC)-c1ccc(SC)c(=O)cc1[C@@H](NC1OC(CO)C(O)C(O)C1O)CC2 (stereo partly drawn),22.7%
7,CCN(C(=O)Nc1ccccc1Cl)c1ccccc1,109%
8,CC(C)(C)CC1(C)NC(=O)NC1=O (stereo not drawn),119%
9,O=C(c1ccc(Cl)cc1)N1CCCCC1,104%
10,CC(C)c1ccccc1NC(=O)N1CCC(C(C)C)CC1,115%
11,C=C1SC(=Nc2c(C)cccc2C)N(c2nc(Cl)nc(Cl)n2)C12CCCCC2,107%
12,CCCCCCCCCCCCCCCCOc1ccccc1NC(=O)CC(C)=O,103%
13,O=C(O)CC1=CCCCC1,93.4%
14,CCOC(=O)c1ccc(Nc2sc(C(=O)c3ccc(Br)cc3)c(N)c2C#N)cc1,33.5%
15,NNc1ncnc2c1ncn2C1OC(CO)C(O)C1O (stereo not drawn),50.3%
16,NS(=O)(=O)c1cc(=O)[nH]c(=O)[nH]1,110%
17,CC(C)NC(=O)OCc1c(COC(=O)NC(C)C)c(-c2ccc(Cl)cc2)n2c1CCC2,31%

row,Compound,growth
1,NNc1ncnc2nc[nH]c12,83.7%
2,O=S(=O)(O)c1cccnc1,103%
3,O=C(O)c1cc(I)ccc1O,111%
4,Nc1nc2nnc(-c3ccccc3)c(-c3ccccc3)n2n1,103%
5,Nc1cc(N)ncn1,102%
6,Clc1ncnc2nc[nH]c12,95.8%
7,N=C(N)c1nn(C2OC(CO)C(O)C2O)c2nc[nH]c(=O)c12 (stereo not drawn),-7.38% (active)
8,CCN(CC)CCCC(C)NC(=S)N/N=C(\C)c1ccccn1 (stereo not drawn),43.7%
9,C[n+]1c(/C=C\C=C\N2CCCCC2)sc2ccccc21,12.9%
10,S=c1nc2[nH]c3ccccc3c2n[nH]1,87.6%
11,Cn1c2ccccc2c2nnc(NCCCCO)nc21,91.1%
12,O=C(NC1CCCCC1)c1ccc(Cl)cc1,97.1%
13,CNc1ccccc1C(=O)N/N=C/C=C/c1ccccc1,34.9%
14,C[n+]1cc2cc3c(cc2c2ccccc21)OCO3,-0.333% (active)
15,CN(C)c1ncnc2c1cnn2C,84.6%
16,CC(C)(C)NCCC(O)c1cc(C(F)(F)F)nc2c(C(F)(F)F)cccc12 (stereo not drawn),71%
17,Cc1ccc(NC(=S)N2CCOCC2)cc1C,110%

# System: SF-295 CNS
# Experiment: as above
# Details: 10 µM unless noted
row,Compound,growth
1,NC(CCl)=NCC12CC3CC(CC(C3)C1)C2,26.4%
2,COc1ccc2c(c1)Nc1ccccc1S2,108%
3,CN1CCCN(C(c2ccccc2)c2ccc(Br)cc2)CC1 (stereo not drawn),57.8%
4,CCNc1ncnc2[nH]ncc12,112%
5,CC(C)(CC(=O)O)CC(=O)O,110%
6,CCc1ccccc1C(=O)N(CC)CC,97.6%
7,COc1cc2c(c(OC)c1OC)-c1ccc(SC)c(=O)cc1[C@@H](NC1OC(CO)C(O)C(O)C1O)CC2 (stereo partly drawn),-35.8% (active)
8,CC(C)(C)CC1(C)NC(=O)NC1=O (stereo not drawn),108%
9,O=C(c1ccc(Cl)cc1)N1CCCCC1,99.2%
10,O=C(O)CC1=CCCCC1,95.2%
11,CCOC(=O)c1ccc(Nc2sc(C(=O)c3ccc(Br)cc3)c(N)c2C#N)cc1,-11.1% (active)
12,NNc1ncnc2c1ncn2C1OC(CO)C(O)C1O (stereo not drawn),38.7%
13,NS(=O)(=O)c1cc(=O)[nH]c(=O)[nH]1,109%
14,CC(C)NC(=O)OCc1c(COC(=O)NC(C)C)c(-c2ccc(Cl)cc2)n2c1CCC2,20.8%
15,Cc1ccnc(Nc2nc3ccccc3[nH]2)n1,102%
16,NNc1ncnc2nc[nH]c12,45.9%
17,O=S(=O)(O)c1cccnc1,108%
18,O=C(O)c1cc(I)ccc1O,105%
19,Nc1nc2nnc(-c3ccccc3)c(-c3ccccc3)n2n1,71%
20,Nc1cc(N)ncn1,104%
21,Clc1ncnc2nc[nH]c12,107%
22,N=C(N)c1nn(C2OC(CO)C(O)C2O)c2nc[nH]c(=O)c12 (stereo not drawn),8.51% (active)
23,C[n+]1c(/C=C\C=C\N2CCCCC2)sc2ccccc21,-10.3% (active)
24,S=c1nc2[nH]c3ccccc3c2n[nH]1,72%
25,Cn1c2ccccc2c2nnc(NCCCCO)nc21,113%
26,O=C(NC1CCCCC1)c1ccc(Cl)cc1,105%
27,CNc1ccccc1C(=O)N/N=C/C=C/c1ccccc1,-0.27% (active)
28,C[n+]1cc2cc3c(cc2c2ccccc21)OCO3,9.18% (active)
29,CN(C)c1ncnc2c1cnn2C,94.5%
30,Cc1ccc(NC(=S)N2CCOCC2)cc1C,96.2%
